{"source": "PubChem BioAssay"}
{"assay": "binders of probe aFGF2 on microarray, primary screen, stem cell growth factor project, biochemical, small-molecule microarray, fluorescence 635/667 (AID 1067);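 further: measures binding of biotinylated aFGF2 protein to printed compounds on slides; z-score merges feature fluorescence and signal-to-noise across triplicate slides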", "conditions": "higher = more signal"}
{"smiles": "Cc1ccc(S[C@]2(C(=O)NC3CC3)CC(=O)N(Cc3cc(C(F)(F)F)cc(C(F)(F)F)c3)[C@@H]2c2ccc(CO)cc2I)cc1", "composite z-score": 0.21}
{"smiles": "C[N+](C)(C)CCCC[C@@H]1NC(=O)[C@H]2C[C@@H](C(=O)NCCCCCNC(=O)CS)[C@@H](c3ccc(O)cc3)N2C1=O", "composite z-score": -0.118}
{"smiles": "CC[C@H](C)C(=O)O[C@H]1CC[C@]2(C)C3=C(CCC2C1(C)C)[C@]1(C)CC[C@H]([C@H](C)CCCC(C)C)[C@@]1(C)CC3", "note": "(some centres undefined)", "composite z-score": -0.0691}
{"smiles": "COCCOC(=O)N1C(=O)[C@@]2(c3cc(C#CCC(C(=O)OC)C(=O)OC)ccc31)[C@H](C(=O)N1CCCCCCC1)[C@H]1C(=O)O[C@H](c3ccccc3)[C@H](c3ccccc3)N1[C@@H]2c1ccccc1OCCO", "composite z-score": 0.825}
{"smiles": "C=CCOC(=O)[C@H]1[C@@H]2C(=O)O[C@@H](c3ccccc3)[C@@H](c3ccccc3)N2[C@@H](c2ccc(OCCOC(=O)[C@H]3C[C@H]4C(=O)NCC(=O)N4[C@H]3c3ccc(O)cc3)cc2)[C@]12C(=O)Nc1ccc(I)cc12", "composite z-score": -0.0867}
{"smiles": "CC#CCO[Si](C#CCCCCCC)(C(C)C)C(C)C", "composite z-score": -0.24}
{"smiles": "CC(c1ccccc1)C(O)C1C=CC2C(=O)N(c3ccccc3)C(=O)C2N1Nc1ccc(C#N)cc1", "note": "(centres undefined)", "composite z-score": 0.255}
{"smiles": "O=C1c2ccccc2[C@@]2(Cc3ccccc3N(Cc3ccccc3)C2=O)[C@H](c2ccc(CO)cc2)N1Cc1ccccc1", "composite z-score": -0.078}
{"smiles": "CC(C)CNC(=O)[C@@H]1c2ccccc2C(=O)N(CC23CC4CC(CC(C4)C2)C3)[C@H]1c1ccc(CO)cc1", "composite z-score": -0.0056}
{"assay": "binders of probe aFGF10 on microarray, primary screen, stem cell growth factor project, biochemical, small-molecule microarray, fluorescence 635/667 (AID 1071);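 further: score merges 667 nm spot intensity and signal to noise from triplicate slides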", "conditions": "higher = more signal"}
{"smiles": "COCCOC(=O)N1C(=O)[C@@]2(c3cc(C#CCNC(N)=O)ccc31)[C@H](C(=O)NC[C@H](O)c1ccccc1)[C@H]1C(=O)O[C@H](c3ccccc3)[C@H](c3ccccc3)N1[C@@H]2c1ccc(OCCO)cc1", "composite z-score": 0.656}
{"smiles": "COC(=O)[C@@]1(Cc2ccc(F)cc2)[C@H]2c3cc(C(=O)N(C)C)n(CCn4cc([N+](=O)[O-])nc4C)c3C[C@H]2CN1C(=O)c1ccccc1", "composite z-score": 0.422}
{"smiles": "CN(C)CCCCNC(=O)[C@H]1C[C@H]2C(=O)N[C@@H](Cc3ccccc3)C(=O)N2[C@H]1c1cccc(OCCO)c1", "composite z-score": -0.436}
{"smiles": "CCCCN1CC=CC23O[C@@H]4/C=C\\CCC(C)OC(=O)C4[C@H]2C(=O)N(C(C)CO)[C@@H]3C1=O", "note": "(some centres undefined)", "composite z-score": -0.0863}
{"smiles": "CCCCC(=C=CC[C@@H](O)c1cccc(OCCO)c1)CCO", "composite z-score": 0.601}
{"smiles": "CN1C=C(C(=O)OCCS(C)(=O)=O)C(C(=O)OCCS(C)(=O)=O)=CC(CCCO)=CC1c1ccc(CN2CCCC2)cc1", "note": "(centres undefined)", "composite z-score": 1.11}
{"smiles": "C#CCN(C/C=C/c1ccccc1)[C@H](CO[Si](C)(C)C(C)(C)C)c1ccccc1", "composite z-score": -0.284}
{"smiles": "O=C1O[C@H](c2ccccc2)[C@H](c2ccccc2)N2[C@H]1[C@@H](C(=O)N1CCN(c3ncccn3)CC1)[C@]1(C(=O)Nc3ccccc31)[C@H]2c1ccc(O)cc1", "composite z-score": 0.366}
{"smiles": "[N-]=[N+]=NCc1ccccc1[C@@H]1OC(c2ccc(OCCCO)cc2)=N[C@]1(Cc1ccccc1)C(=O)NCc1ccccc1", "composite z-score": 0.22}
{"smiles": "C=CCOC(=O)[C@H]1[C@@H]2C(=O)O[C@@H](c3ccccc3)[C@@H](c3ccccc3)N2[C@@H](c2ccc(OCCOC(=O)[C@@H]3C[C@@H]4C(=O)N[C@@H](CC(C)C)C(=O)N4[C@@H]3c3ccc(O)cc3)cc2)[C@]12C(=O)Nc1ccc(I)cc12", "composite z-score": -0.0479}
{"smiles": "CC(C)CNC(=O)[C@@]1(C)c2ccccc2C(=O)N(Cc2cc(F)cc(C(F)(F)F)c2)[C@H]1c1ccc(CO)cc1", "composite z-score": 0.325}
{"smiles": "NCCCC[C@@H]1NC(=O)[C@H]2C[C@@H](C(=O)O)[C@@H](c3cccc(OCCO)c3)N2C1=O", "composite z-score": 0.856}
{"smiles": "CC(C)C[C@@H]1NC(=O)[C@H]2C[C@@H](C(=O)NCCCCCNC(=O)CS)[C@@H](c3ccc(O)cc3)N2C1=O", "composite z-score": 0.834}
{"smiles": "CO[C@H]1O[C@H](CO)[C@@H](OC(=O)Nc2ccccc2)[C@@H]2OC(=O)[C@H](Cc3ccccc3)C/C=C/C[C@@H](Cc3ccccc3)C(=O)O[C@@H]12", "composite z-score": 0.775}
{"smiles": "CC(C)CNC(=O)[C@@H]1c2ccccc2C(=O)N(Cc2ccccc2Cl)[C@H]1c1ccc(CO)cc1", "composite z-score": -0.833}
{"smiles": "CCc1cccc(NC(=O)O[C@H]2[C@H](OC(=O)Nc3ccc4c(c3)OCO4)[C@H](OC(=O)Nc3ccc4c(c3)OCO4)[C@@H](OC)O[C@@H]2CO)c1", "composite z-score": 0.263}
{"smiles": "CCN(CC)c1ccc(N2CC=CC34O[C@@H]5C=CCOC(=O)[C@@H]5[C@H]3C(=O)N(CCCO)[C@@H]4C2=O)cc1", "note": "(some centres undefined)", "composite z-score": -0.679}
{"smiles": "C=C(CCCC)/C(=C/C[C@H](OC(C)=O)c1cccc(OCCO)c1)c1cc(C(=O)OC)ccc1OC", "composite z-score": -0.0418}
{"smiles": "C=C(COC)/C(=C/C[C@H](OC(=O)c1ccncc1)c1ccc(OCCO)cc1)c1cc(C(=O)OC)ccc1OC", "composite z-score": 1.08}
{"smiles": "NC(=O)NCC#Cc1ccc2c(c1)[C@]1(C(=O)N2)[C@H](C(=O)Nc2nc3ccccc3s2)[C@H]2C(=O)O[C@H](c3ccccc3)[C@H](c3ccccc3)N2[C@@H]1c1ccc(OCCO)cc1", "composite z-score": 0.331}
{"smiles": "C=CCNC(=O)[C@H]1[C@@H]2C(=O)O[C@@H](c3ccccc3)[C@@H](c3ccccc3)N2[C@@H](c2ccc(O)cc2)[C@]12C(=O)Nc1ccc(C#CC3=CCCCC3)cc12", "composite z-score": 0.447}
{"smiles": "C=CCC(OC(C)=O)[C@@H]1[C@@H](N(Cc2cccc3ccccc23)C(=O)c2ccc(-c3ccccc3)cc2)c2cc(OCCCO)ccc2N1C(=O)c1ccc2ccccc2n1", "note": "(some centres undefined)", "composite z-score": 0.0632}
{"smiles": "O=C1c2ccccc2[C@](Cc2ccccc2I)(C(=O)O)[C@H](c2ccc(CO)cc2)N1Cc1ccccc1", "composite z-score": 0.0611}
{"smiles": "CC(C)[C@@H](C(=O)O)n1cc(-c2ccccc2)nn1", "composite z-score": 0.779}
{"smiles": "C/C=C/CN(C(=O)C#Cc1ccccc1)[C@H](CO[Si](C)(C)C(C)(C)C)c1ccccc1", "composite z-score": -0.77}
{"smiles": "COCCOC(=O)N1C(=O)[C@@]2(c3cc(C#CCCO)ccc31)[C@H](c1ccc(O)cc1)N1[C@H](c3ccccc3)[C@H](c3ccccc3)OC(=O)[C@H]1[C@@H]2C(=O)N1CCc2cc(OC)c(OC)cc2C1", "composite z-score": 0.525}
{"smiles": "Cc1ccc(S[C@]2(C(=O)NC3CC3)CC(=O)N(Cc3cc(C(F)(F)F)cc(C(F)(F)F)c3)[C@@H]2c2ccc(CO)cc2I)cc1", "composite z-score": 0.0945}
{"smiles": "C[N+](C)(C)CCCC[C@@H]1NC(=O)[C@H]2C[C@@H](C(=O)NCCCCCNC(=O)CS)[C@@H](c3ccc(O)cc3)N2C1=O", "composite z-score": 0.198}
{"smiles": "CC[C@H](C)C(=O)O[C@H]1CC[C@]2(C)C3=C(CCC2C1(C)C)[C@]1(C)CC[C@H]([C@H](C)CCCC(C)C)[C@@]1(C)CC3", "note": "(some centres undefined)", "composite z-score": 0.332}
{"smiles": "COCCOC(=O)N1C(=O)[C@@]2(c3cc(C#CCC(C(=O)OC)C(=O)OC)ccc31)[C@H](C(=O)N1CCCCCCC1)[C@H]1C(=O)O[C@H](c3ccccc3)[C@H](c3ccccc3)N1[C@@H]2c1ccccc1OCCO", "composite z-score": 0.481}
{"smiles": "C=CCOC(=O)[C@H]1[C@@H]2C(=O)O[C@@H](c3ccccc3)[C@@H](c3ccccc3)N2[C@@H](c2ccc(OCCOC(=O)[C@H]3C[C@H]4C(=O)NCC(=O)N4[C@H]3c3ccc(O)cc3)cc2)[C@]12C(=O)Nc1ccc(I)cc12", "composite z-score": 0.202}
{"smiles": "CC#CCO[Si](C#CCCCCCC)(C(C)C)C(C)C", "composite z-score": -1.16}
{"smiles": "CC(c1ccccc1)C(O)C1C=CC2C(=O)N(c3ccccc3)C(=O)C2N1Nc1ccc(C#N)cc1", "note": "(centres undefined)", "composite z-score": 0.752}
{"smiles": "O=C1c2ccccc2[C@@]2(Cc3ccccc3N(Cc3ccccc3)C2=O)[C@H](c2ccc(CO)cc2)N1Cc1ccccc1", "composite z-score": -0.221}
{"smiles": "CC(C)CNC(=O)[C@@H]1c2ccccc2C(=O)N(CC23CC4CC(CC(C4)C2)C3)[C@H]1c1ccc(CO)cc1", "composite z-score": 0.205}
